Records with an inconclusive call do not appear. Values without a mark were called inactive. Calls of active or inactive are those of the source. The call rests on the fitted dose curve; in most records, active means well fitted cell-killing curve with a large enough effect; inconclusive means small, poorly fitted or top-dose-only effect, or effect the other way; inactive means no such curve, though single readings can be large or run the other way.
tested on: PA-1; test: Confirmatory qHTS for gynecologic anti-cancer compounds from libraries of approved drugs and bioactive compounds; conditions: gynecologic cancer cell panel viability, ATPlite luminescence, 48 h; series mostly up to 57.6 µM; activity change, negative = viability loss: at the top concentration; further: nearly all actives have a fitted effect of over 55% in size
Description: National Center for Advancing Translational Sciences [NCATS] Assay Overview: Chemotherapeutic drug responses vary from cancer to cancer and from patient to patient. These variations could be caused by a number of factors including patient genomic background, tumor mutations, tumor heterogeneity, and aspects of drug treatment. Chemotherapeutic drug resistance is also a common issue and can lead to ineffective treatment and patient death. Here we have profiled the cell killing effects of thousands of compounds to characterize the responses in three gynecological cancers, identify cancer-selective compounds, and understand the diversity of responses to these compounds from pan-cancer suppressors to single cell line selective compounds. In this assay, we screened a 7,914 compound drug library that included approved drug and bioactive compounds in six ovarian, three cervical, and two placental cancer cell lines using the ATPlite assay for cell viability. ATPlite is a luminescence based assay reliant on the conversion of a luciferase substrate to light in the presence of ATP. As a cytotoxic compound will suppress growth and decrease the number of cells, the concentration of ATP will decrease, and less light signal will be detected in the well. Hits were selected from the primary screen for follow-up confirmation. For the confirmation screens, the ovarian cancer cell lines included CAOV-3, SK-OV-3, SW 626, ES-2, PA-1, and TOV-21G. The cervical cancer cell lines included HeLa, Ca Ski, and C-33 A. The placental cancer cell lines included JEG-3 and JAR. HEK 293T cells were used as the control cell line to determine the selectivity index. The ATPlite assay was used to determine the IC50 values.
Assay Protocol Summary: 1,000 cells in 4 uL of media were dispensed into white, solid bottom 1536-well plates using a Multidrop Combi (Thermo Scientific). The Assay plates were incubated for 16 hours at 37 C with 5% CO2 in assay plates, followed by the addition of 23 nL of DMSO or drug dissolved in DMSO. . Each compound was assayed in 11 concentrations (1:3 dilution) from 57.5 uM to 0.977 nM, using the automated Wako 1536 Pin Tool workstation and incubated at 37 C with 5% CO2 48 hours. 4 uL of ATPlite, the ATP monitoring reagent, was then added to the each well of the assay plates using the Multidrop Combi reagent dispenser followed by incubation for 15 minutes at room temperature. The resulting luminescence was measured using the ViewLux plate reader.
On the % scale 0 is the no-effect control and ±100 the full control effect; potency means the concentration at half of the fitted maximal effect.

SMILES | Potency | activity change, negative = viability loss
CCN(CC)CCOc1ccc(/C(=C(\Cl)c2ccccc2)c2ccccc2)cc1 | 28.2 µM (active) | 
CCc1cccc(CC)c1NC(=O)N1Cc2[nH]nc(NC(=O)c3ccc(N4CCN(C)CC4)cc3)c2C1 | 2.43 µM (active) | 
CN(C)C/C=C/C(=O)Nc1cc2c(Nc3ccc(F)c(Cl)c3)ncnc2cc1OC1CCOC1 (stereo not given) | 9.68 µM (active) | 
CC(C)(C(=O)NCC(F)(F)C(F)(F)F)C(=O)NC1C(=O)Nc2ccccc2-c2ccccc21 (stereo not given) | 9.68 µM (active) | 
FC(F)(F)c1ccc(/C=C/c2nc(COc3ccc(CCCCn4ccnn4)cc3)co2)cc1 | 0.0193 µM (active) | 
NC(=O)Nc1cc(-c2cccc(F)c2)sc1C(=O)NC1CCCNC1 (stereo not given) | 1.72 µM (active) | 
CC(=O)c1cnc2ccc(-c3cc(Cl)c(O)c(Cl)c3)nc2c1NC1CCC(CN(C)C)CC1 (stereo not given) | 0.222 µM (active) | 
OCc1ccc(-c2ccc(-c3ccc(CO)s3)o2)s1 |  | -21.5% [at 19.5 µM]
COc1cc(Nc2c(C#N)cnc3cc(OCCCN4CCN(C)CC4)c(OC)cc23)c(Cl)cc1Cl | 13.7 µM (active) | 
Cc1ccc(C(=O)N(CCCN)C(c2nc3cc(Cl)ccc3c(=O)n2Cc2ccccc2)C(C)C)cc1 (stereo not given) | 0.0172 µM (active) | 
C[C@@H](Oc1cc(-c2cnn(C3CCNCC3)c2)cnc1N)c1c(Cl)ccc(F)c1Cl | 6.85 µM (active) | 
CCC1C(=O)N(C)c2cnc(Nc3ccc(C(=O)NC4CCC(N5CCN(CC6CC6)CC5)CC4)cc3OC)nc2N1C(C)C (stereo not given) | 0.0769 µM (active) | 
CCCCc1oc2ccc(NS(C)(=O)=O)cc2c1C(=O)c1ccc(OCCCN(CCCC)CCCC)cc1 | 27.3 µM (active) | 
Cc1nc(NC(=O)N2CCCC2C(N)=O)sc1-c1csc(C(C)(C)C)n1 (stereo not given) | 27.3 µM (active) | 
C#C[C@]1(O)CC[C@H]2[C@@H]3CCC4=CC(=O)CC[C@@H]4[C@H]3CC[C@@]21CC |  | -1.74%
COc1cccc2cc(-c3nc(C4CCC(C(=O)O)CC4)n4ncnc(N)c34)[nH]c12 (stereo not given) | 9.68 µM (active) | 
Cn1cc(-c2[nH]c3cc(NC(=O)[C@H](N)C4CCCCC4)cc4c3c2C=NNC4=O)cn1 | 8.63 µM (active) | 
C=CC(=O)Nc1cccc(Oc2nc(Nc3ccc(N4CCN(C)CC4)cc3)ncc2Cl)c1 | 7.69 µM (active) | 
CNC1CCC(N(Cc2cccc(-c3ccncc3)c2)C(=O)c2sc3ccccc3c2Cl)CC1 (stereo not given) | 24.3 µM (active) | 
Cc1ccn(-c2ccc(-c3ncco3)cc2)c(=O)c1-c1ccc2nc(N)ncc2c1 | 27.3 µM (active) | 

SMILES | Potency | activity change, negative = viability loss
COc1cc(N2CCC(N(C)C)CC2)ccc1Nc1ncc(Cl)c(Nc2ccccc2P(C)(C)=O)n1 | 6.11 µM (active) | 
Cn1c(=O)c(F)c(Nc2ccc(I)cc2F)c2c(=O)n(CC(O)CO)cnc21 (stereo not given) | 2.17 µM (active) | 
COc1cc2c(c(OC)c1OC)-c1ccc(OC)c(=O)cc1[C@@H](NC(C)=O)CC2 | 0.126 µM (active) | 
Cc1cnc(CNC(=O)c2c(=O)c3ccc(N4CCCN(C)CC4)nc3n3c2sc2ccccc23)cn1 | 1.11 µM (active) | 
COc1c(C)c2c(c(O)c1C/C=C(\C)CCC(=O)O)C(=O)OC2 | 2.17 µM (active) | 
CNC(=O)c1ccccc1Sc1ccc2c(/C=C/c3ccccn3)n[nH]c2c1 | 4.32 µM (active) | 
CC1=C(/C=C/C(C)=C/C=C/C(C)=C/C(=O)Nc2ccc(O)cc2)C(C)(C)CCC1 | 4.85 µM (active) | 
Cc1ccc(C(N)=O)cc1Nc1nccc(-c2cn(C(C)C)c3cnccc23)n1 | 1.37 µM (active) | 
OCCNC1CCCc2c1[nH]c1ccc(-c3ccccc3)cc21 (stereo not given) | 27.3 µM (active) | 
CCN1C[C@H](C)n2c(c(O)c3c(=O)n(Cc4ccc(F)c(Cl)c4)nc(C(=O)NC)c32)C1=O |  | 33.3%
CN1C(=O)C(Cc2c[nH]c3ccccc23)NC1=S (stereo not given) |  | 11% [at 19.5 µM]
CCCCN(CCCC)C(=O)CN1C[C@H](c2ccc3c(c2)OCO3)[C@@H](C(=O)O)[C@@H]1c1ccc(OC)cc1 |  | 3.06%
COc1cc(N2CCC(N3CCN(C)CC3)CC2)ccc1Nc1ncnc(Nc2ccccc2S(=O)(=O)C(C)C)n1 | 9.68 µM (active) | 
CNc1nccc(-c2cccnc2Oc2cc(C(=O)Nc3cccc(C(F)(F)F)c3)ccc2C)n1 | 17.2 µM (active) | 
CCCCc1oc2ccccc2c1C(=O)c1cc(I)c(OCCN(CC)CC)c(I)c1 | 39.8 µM (active) | 
CCn1cc(-c2ccnc3[nH]c(-c4cccc(CN(C)C)c4)cc23)c(-c2ccc(NC(=O)N(C)C)cc2)n1 | 8.41 µM (active) | 
OC[C@H]1O[C@@H](n2cnc3c(=S)nc[nH]c32)[C@H](O)[C@@H]1O | 2.73 µM (active) | 
Cc1c(C)n(Cc2ccc(-c3ccccc3C(=O)O)cc2)c2ccc(C(=O)N[C@@H](C)c3ccc([N+](=O)[O-])cc3)cc12 |  | -26.3%
O=C(NCC(O)CO)c1ccncc1Nc1ccc(I)cc1F (stereo not given) | 0.0611 µM (active) | 
c1cc(N[C@@H]2CCNC2)nc(-c2cnc3ccc(-c4cn[nH]c4)cn23)c1 | 1.72 µM (active) | 

Source: PubChem BioAssay AID1345085 (National Center for Advancing Translational Sciences (NCATS), 2018)
